Assay results as given in PubChem BioAssay AID2284134 (EPA ToxCast).
Activity calls are given as the source filed them. How the source made its calls: active means hit-call score of the fitted dose curve at least 0.9, where 1 is the maximum; inactive means score below 0.9.

Target: human PKD2 (PRKD2) CAMK Kinase, PRKD2 (gene 25865) (UniProt Q9BZL6)
Experiment: ERF_KP_ENZ_hPKD2: Eurofins (ERF) Enzymatic Radiometric [10 uM ATP] KinaseProfiler LeadHunter Assay for human PKD2 (PRKD2) CAMK Kinase
Experimental: ERF_KP_ENZ_hPKD2 is a biochemical, single-readout assay that uses extracted gene-proteins in a cell-free assay. Measurements were taken 0.66 hour after chemical dosing in a 96-well plate. See PKD2 Human Protein Ser/Thr Kinase Enzymatic Radiometric Assay [10 uM ATP], KinaseProfiler.ERF_KP_ENZ_hPKD2 is an assay component calculated from the ERF_KP_ENZ_hPKD2 assay. It is designed to measure enzyme activity using a type of enzyme reporter as detected by scintillation counting with radiometry technology.Data from the assay component ERF_KP_ENZ_hPKD2 was analyzed at the assay endpoint, ERF_KP_ENZ_hPKD2, in the positive analysis fitting direction relative to DMSO as the negative control and baseline of activity. Using a type of enzyme reporter, loss-of-signal activity can be used to understand changes in enzymatic activity as they relate to gene PRKD2. To generalize the intended target to other relatable targets, this assay endpoint is annotated to the kinase intended target family, where the subfamily is serine/threonine kinase.
PKD2 (h) is incubated with 20 mM HEPES pH 7.4, 0.03% Triton X-100, 30 uM […], 10 mM MgAcetate and [gamma-33P]-ATP (specific activity and concentration as required). The reaction is initiated by the addition of the Mg/ATP mix. After incubation for 40 minutes at room temperature, the reaction is stopped by the addition of phosphoric acid to a concentration of 0.5%. […]

human PKD2 (PRKD2) CAMK Kinase, PRKD2 (gene 25865), sequence (Q9BZL6 whole entry, looked up): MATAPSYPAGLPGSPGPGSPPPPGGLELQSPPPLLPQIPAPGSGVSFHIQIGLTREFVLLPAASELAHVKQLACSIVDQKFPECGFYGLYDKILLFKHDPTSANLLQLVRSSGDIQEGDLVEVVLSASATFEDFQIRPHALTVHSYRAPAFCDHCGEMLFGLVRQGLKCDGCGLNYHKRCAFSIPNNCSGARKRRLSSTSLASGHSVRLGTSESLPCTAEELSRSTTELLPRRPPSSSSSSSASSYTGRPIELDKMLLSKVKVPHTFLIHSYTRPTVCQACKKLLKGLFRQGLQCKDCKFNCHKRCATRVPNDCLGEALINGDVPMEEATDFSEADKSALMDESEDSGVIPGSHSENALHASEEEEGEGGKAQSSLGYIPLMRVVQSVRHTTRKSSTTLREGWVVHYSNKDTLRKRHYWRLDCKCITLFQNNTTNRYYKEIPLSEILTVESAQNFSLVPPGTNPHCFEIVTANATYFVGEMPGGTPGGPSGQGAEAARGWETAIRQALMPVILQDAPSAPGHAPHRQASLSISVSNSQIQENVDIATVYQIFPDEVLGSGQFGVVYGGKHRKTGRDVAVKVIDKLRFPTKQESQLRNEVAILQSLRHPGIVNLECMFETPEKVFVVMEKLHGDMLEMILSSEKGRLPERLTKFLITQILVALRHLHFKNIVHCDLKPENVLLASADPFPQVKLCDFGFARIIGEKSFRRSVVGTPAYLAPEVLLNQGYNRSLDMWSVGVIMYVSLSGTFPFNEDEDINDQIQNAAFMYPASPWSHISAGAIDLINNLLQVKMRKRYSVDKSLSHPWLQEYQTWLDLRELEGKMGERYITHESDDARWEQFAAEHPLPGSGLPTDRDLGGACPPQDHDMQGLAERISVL

Structure (SMILES)	AC50
O=C(/C=C/c1ccc(O)cc1)CC(=O)/C=C/c1ccc(O)cc1	0.3 nM (active)
